Laboratory results from PubChem BioAssay AID504883 (The Scripps Research Institute Molecular Screening Center, 2011).
The source made the active and inactive calls.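 Rule for the calls: active = EC50 at or below 10 µM; inactive = EC50 above 10 µM.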

experiment: FP signal increase by Cy5-IP20 peptide alone, dose response, artefact control for PKA-R1A complex activator project, biochemical, fluorescence polarization, 1536-well HTS (AID 504883); conditions: fluorescence polarization artifact counterscreen

Question: Which EC50 does the source give for Nc1ncnc2c1nc(Br)n2[C@@H]1O[C@@H]2COP(=O)(O)O[C@H]2[C@H]1O here?
Answer: > 114 µM (inactive)

Question: With Nc1nc2c(nc(Br)n2[C@@H]2O[C@@H]3COP(=O)(O)O[C@H]3[C@H]2O)c(=O)[nH]1 as the compound, how does the EC50 read?
Answer: > 114 µM (inactive)

Question: For CCCC(=O)Nc1ncnc2c1ncn2[C@@H]1O[C@@H]2COP(=O)(O)O[C@H]2[C@H]1OC(=O)CCC, which EC50 is on record?
Answer: > 114 µM (inactive)

Question: With CCOP1(=O)OCC2OC(n3cnc4c(N)ncnc43)C(O)C2O1 (stereo unspecified) as the compound, how does the EC50 read?
Answer: > 114 µM (inactive)

Question: Which EC50 does the source give for CCCC(=O)Nc1ncnc2c1ncn2[C@@H]1O[C@@H]2OP(=O)(O)OC[C@H]2[C@H]1OC(=O)CCC here?
Answer: > 114 µM (inactive)

Question: With Nc1ncnc2c1nc(Sc1ccc(Cl)cc1)n2[C@@H]1O[C@@H]2COP(=O)(O)O[C@H]2[C@H]1O as the compound, how does the EC50 read?
Answer: > 114 µM (inactive)
